This is part of a sample that, as a whole, favours compounds with a hit. Of some 83,000 tested, about 20% had one in any assay.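 Interpretation: 100, growth as untreated; towards 0, rising growth inhibition; 0, no net growth; 0 to -100, cell death. Compounds scoring below 10 were considered active.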 Activity calls are given as the source filed them.
What follows are compounds tested on MDA-MB-468 breast (assay: NCI-60 one-dose screen, 48 h (100 = growth as untreated, 0 = no growth, -100 = all killed)). Details: 10 µM unless noted.
With `O=C(O)C1[S][Sb]([CH](C(=O)O)[CH](C(=O)O)[Sb]2[S]C(C(=O)O)C(C(=O)O)[S]2)[S]C1C(=O)O` (centres undefined) the growth was 81.6% (inactive).
`O=C(NNc1ccccc1)C1CCCN1` (centres undefined) was tested, and the growth was 81% (inactive).
With `N#CC1=C(N)Oc2c(sc3c(F)cccc23)C1c1ccc(F)cc1` (centres undefined) the growth was 26.5% (inactive).
With `CC1=CC(C)(C)Nc2ccc(Cc3ccc4c(c3)C(C)=CC(C)(C)N4)cc21` the growth was -12.4% (active).
In the case of `CC(Cc1cccc(C(F)(F)F)c1)NCCOC(=O)c1ccccc1` (centres undefined), the growth was 107% (inactive).
For `CN1CCN(Cc2ccc(NC(=O)c3cncc(C#Cc4nc(N)nc5[nH]ncc45)c3)cc2C(F)(F)F)CC1`, the growth was 35.1% (inactive).
`CCN(CCO)CC(=O)c1cc(Cl)cc(Cl)c1Cl` was tested, and the growth was 110% (inactive).
For `COC(=O)c1c2c(c(C)[n+]([O-])c1C)C(=O)C(NCc1ccc(O)cc1)=CC2=O`, the growth was -44.2% (active).
`Cn1c(NCCc2ccc(O)c(O)c2)nc2c1c(=O)n(Cc1ccc(Cl)c(Cl)c1)c(=O)n2C` was tested, and the growth was 49.4% (inactive).
In the case of `COc1cc(C2CC(c3cccc(Nc4ccnc5cc(Cl)ccc45)c3)=NN2C=O)cc(OC)c1OC` (centres undefined), the growth was -37.1% (active).
With `OC(c1cccc(C(F)(F)F)c1)c1cnccc1NC1CCCCC1` (centres undefined) the growth was 33% (inactive).
In the case of `C=C1C(=O)O[C@H]2[C@H]1CC/C(COC(=O)/C=C\C(=O)NCc1ccc(Cn3c(=O)sn(-c4ccccc4)c3=O)cc1)=C\CC[C@@]1(C)O[C@@H]21`, the growth was 30.5% (inactive).
In the case of `CC(=O)c1cccc(OC(=O)c2ccccc2)c1`, the growth was 104% (inactive).
With `CCSc1ccc([C@@H]2[C@@H](N)C(=O)N2c2cc(OC)c(OC)c(OC)c2)cc1` the growth was 17% (inactive).
For `OCCc1ccc(Cl)cc1`, the growth was 103% (inactive).
`COc1ccc(/C=C2\CCCC3=C2NC(N)=NC3c2ccc(OC)c(OC)c2)cc1OC` (centres undefined) was tested, and the growth was -16.3% (active).
With `Cc1ccc(C(=O)Cc2ccccc2)c(O)c1` the growth was 117% (inactive).
For `C[C@H](CCC[C@H](C)OS(=O)(=O)c1ccccc1)OS(=O)(=O)c1ccccc1`, the growth was 110% (inactive).
In the case of `O=c1cc(-c2ccccc2)nc2sc(-c3c[nH]c4ccc(Br)cc34)nn12`, the growth was 87.2% (inactive).
With `CCCCCCSc1ncnc2nc[nH]c12` the growth was 67.3% (inactive).
For `Cc1c(C(N)=O)sc2c1c(=O)n(Cc1ccccc1)c1nnc(Nc3ccccc3)n21`, the growth was 108% (inactive).
`COc1ccc(C(=O)c2sc3nc4c(cc3c2N)CCCC4)cc1OC` was tested, and the growth was -5.94% (active).
In the case of `CN1CCN(c2ccc(Nc3c4ccccc4nc4ccccc34)cc2)CC1`, the growth was 102% (inactive).
With `Cc1cc(N(CCNc2ccnc3cc(Cl)ccc23)Cc2cccs2)nc(Cl)n1` the growth was -65.2% (active).
`COc1ccc(/C=C(\C#N)n2nnc3ccc(Cl)cc32)cc1` was tested, and the growth was 28.9% (inactive).
In the case of `COC(=O)[C@]12CC[C@@H](C)[C@H](C)[C@@H]1C1=CC[C@@H]3[C@@]4(C)C=C(O)C(=O)[C@@]5(C)COC(=C54)C[C@@]3(C)[C@]1(C)CC2`, the growth was -57.7% (active).
In the case of `O=c1oc2c(cc1-c1ccccc1)c[n+]([O-])c1ccccc21`, the growth was 104% (inactive).
`CN(C)c1ncnc2c1cnn2C` was tested, and the growth was 106% (inactive).
With `NNC(=S)N/N=C/c1ccccn1` the growth was 8.55% (active).
`COC(=O)c1cccnc1` was tested, and the growth was 97.7% (inactive).
In the case of `C[C@H](NC(=O)c1c(N)nn2cccnc12)c1cc2cccc(C#Cc3cnn(C)c3)c2c(=O)n1-c1ccccc1`, the growth was -21.2% (active).
`O=C(N/N=C\c1ccc(Cl)cc1)C(=O)N/N=C\c1ccc(Cl)cc1` was tested, and the growth was 124% (inactive).
For `N[C@H]1CN(C(=O)c2cc3cc(Br)c(F)c(F)c3[nH]2)C[C@@H]1O`, the growth was 106% (inactive).
In the case of `CCCCCCCCNc1cc2c3c(c1)CCCN3CCC2`, the growth was -23% (active).
In the case of `CCCCCCC1(C)NCCO1` (centres undefined), the growth was 103% (inactive).
For `C#Cc1nc(C(=O)NCCCCCCC(=O)NO)cs1`, the growth was -33.8% (active).
In the case of `C=C1C(=O)O[C@H]2[C@H]1CC/C(COC(=O)C(=O)c1c[nH]c3ccc(Cl)cc13)=C\CC[C@@]1(C)O[C@@H]21`, the growth was -67.3% (active).
For `COc1cc2c(cc1OC)C1CCN3C(=O)CCC3N1CC2` (centres undefined), the growth was 107% (inactive).
With `O=C(CN1C(=O)NC2NC(=O)NC21)N/N=C/c1cccc([N+](=O)[O-])c1` (centres undefined) the growth was 97.6% (inactive).

From PubChem BioAssay (NCI)
